Bioassay records (PubChem BioAssay)
Pf growth 96h = inhibits malaria parasite growth, 96 h; P. falciparum luciferase reporter growth, 96 h; Potency, µM (doses to about 28.7 µM), hits mostly inhibitors; AID 504834; 320,000 tested, 6.9% active
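Plates of compound plus infected erythrocytes (2% hematocrit, 0.05% parasitemia final) incubate 96 hours, 37 C, 5% CO2. Detection reagent added; reduced luminescence from the parasites' luciferase reporter flags inhibition.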
CHX counter = counter-screen hit for Shiga toxin inhibitors, cycloheximide; cell reporter, cycloheximide protein synthesis inhibition counterscreen; max response, %; 300,000 tested, 12% active; AID 2314; in the data active means max response mostly above about 13%, no sharp cut-off; inactive means mostly below about 14%; further: read at 38.3 µM for the half of the compounds with a filed dose
NS1 function inh = influenza NS1 inhibition; Potency, µM (top dose mostly 46.1 µM); 270,000 tested, 0.4% active; calls by dose curve; further: actives are rising curves; nearly all actives have a fitted effect of over 50% in size
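Read-out: OD600 growth recovery of NS1-expressing budding yeast. Cells grown overnight at 30C in -URA glucose medium, washed, resuspended and diluted 1:100 in 2% galactose assay medium, pH 6.0. Same strain lacking NS1 served as positive control.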
Pf growth 48h = inhibits P. falciparum growth in the first generation, 48 h. P. falciparum luciferase growth in erythrocytes, 48 h. Potency, µM (top dose mostly 28.7 µM), usual class: inhibitors. 310,000 tested, 5.9% active. AID 504832
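Luminescence readout; reporter = integrated firefly luciferase in P. falciparum. RBC culture at 2% hematocrit, 0.1% parasitemia final, 37 C/5% CO2; decreased signal taken as growth inhibition.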
FBPA Giardia inh = blocks Giardia fructose-bisphosphate aldolase activity | purified Giardia FBPA | Potency, µM (series often up to 59.6 µM), actives largely listed as inhibitors | A8B2U2 | 290,000 tested, 0.71% active | AID 2451; further: nearly all actives have a fitted effect of over 55% in size
Target sequence (A8B2U2 whole entry, looked up): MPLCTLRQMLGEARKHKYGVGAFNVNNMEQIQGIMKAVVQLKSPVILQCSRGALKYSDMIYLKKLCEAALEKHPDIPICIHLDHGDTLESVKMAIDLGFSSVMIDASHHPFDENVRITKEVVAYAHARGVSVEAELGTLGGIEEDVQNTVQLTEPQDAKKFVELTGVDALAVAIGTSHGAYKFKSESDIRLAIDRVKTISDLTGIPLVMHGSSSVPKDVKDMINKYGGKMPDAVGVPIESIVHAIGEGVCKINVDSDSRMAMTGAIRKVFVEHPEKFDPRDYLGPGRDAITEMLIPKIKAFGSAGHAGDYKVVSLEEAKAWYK
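40 nM FBPA preincubated 10 min at RT with compound (up to 57.5 uM final), then substrate plus GAPDH/TPI/NAD/arsenate coupling and diaphorase/resazurin added. Fluorescence read after 20 min at RT, 525/598 nm.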
Shiga toxin inh = blocks Shiga toxin action in Vero cells | 290,000 tested, 9.2% active | Vero cells, Shiga toxin protein synthesis inhibition reporter | inhibition, % at 38.7 µM; in the data active means inhibition mostly above about 28%, no sharp cut-off; inactive means mostly below about 43%
Of the large screens only hits and unclear results are named; the others gave an inactive call. The list is not random: actives were taken first. Their share in the collection is about 21%. Unless noted, the call rests on the fitted dose curve; in most records, active means well fitted curve in the direction sought with a large enough effect; inconclusive means small, poorly fitted or top-dose-only effect, or another doubt; inactive means no such curve, though single readings can be large; an effect the other way counts as inactive or inconclusive.

Cc1ccc(CC(=O)O/N=C(\N)c2ccncc2)cc1	CHX counter 30 (no result: FBPA Giardia inh)
CC1=C(C)C(O)N(Cc2ccccc2)C1=O (centres undefined)	Pf growth 96h inconclusive
CC(C)(C)c1ccc(C(=O)N/C(=C\c2cccc([N+](=O)[O-])c2)C(=O)Nc2cccc(C(=O)O)c2)cc1	Pf growth 96h inconclusive, NS1 function inh inconclusive
O=C(O)c1cc(NS(=O)(=O)c2ccc3ccccc3c2)ccc1O	none
Cc1ccc(OCc2ccc(C(=O)Nc3nccs3)o2)cc1C	CHX counter 24.9 (no result: FBPA Giardia inh)
O=C(Nc1cccc(C(F)(F)F)c1)C1CC(=O)N(CCc2ccccc2)C1 (centres undefined)	Pf growth 48h inconclusive (no result: CHX counter, NS1 function inh, FBPA Giardia inh, Shiga toxin inh)
NS(=O)(=O)c1ccc(CCNCC(=O)NC2CC2)cc1	none
COCCN1C(=O)N[C@@H](CCc2ccccc2)C(C(=O)OC)=C1C	none (no result: Pf growth 96h, CHX counter, NS1 function inh, Pf growth 48h, Shiga toxin inh)
N#Cc1ccc(OCC(O)CN2CCN(CC(O)COc3ccc(C#N)cc3)CC2)cc1 (centres undefined)	Pf growth 96h inconclusive
O=C(NCCN1CCCCC1)c1ccc(F)cc1Cl	CHX counter 12
CC(C)(C)c1ccc(O)c(O)c1	none (no result: CHX counter, NS1 function inh, FBPA Giardia inh, Shiga toxin inh)
CCn1ncc([C@@H]2C[C@H]3CN(Cc4ccccc4C)C(=O)[C@]34CCCN24)c1C	Pf growth 48h inconclusive
Cc1cccc(C)c1OCCSc1nc2ccccc2n1CC(=O)O	Pf growth 96h 12µM (no result: Shiga toxin inh)
CCOC(=O)C1(CCOc2ccccc2)CCN(Cc2ccc(O)c(Cl)c2)CC1	Pf growth 96h inconclusive, Pf growth 48h inconclusive
O=C(c1ccc([N+](=O)[O-])cc1[N+](=O)[O-])N1CCCC1	none
Cc1ccc(NC(=O)CSCC(=O)NCCc2ccccn2)c(C)c1	none (no result: NS1 function inh)
CC(=O)NCC(=O)N(c1c(C)n(C)n(-c2ccccc2)c1=O)C1(C(=O)NC2CCCC2)CCCCC1	Pf growth 96h inconclusive
CC(C)Oc1ccc(S(=O)(=O)N2CCCCC2)cc1NC(=O)C1=COCCO1	Pf growth 96h 8.3µM, Pf growth 48h inconclusive (no result: CHX counter, NS1 function inh, FBPA Giardia inh, Shiga toxin inh)
NC(=O)CSc1nc2c(c(=O)n1-c1ccccc1)C1(CCCCC1)Cc1ccccc1-2	Pf growth 96h 12µM
O=C(N/N=C/C(Br)=C/c1ccccc1)C1CC1	Pf growth 96h 9.28µM, CHX counter 25.5, Pf growth 48h inconclusive, Shiga toxin inh 56.3
O=C(Nc1ccc(S(=O)(=O)N2CCOCC2)cc1)c1cc(-c2cc(Cl)ccc2O)n[nH]1	Pf growth 96h 1.3µM, Pf growth 48h 0.83µM
CCOc1ccc(C(=O)Nc2ccc(N3CCN(S(C)(=O)=O)CC3)cc2)cc1[N+](=O)[O-]	Pf growth 96h 9.3µM
O=C(Nn1cnc2ccccc2c1=O)c1ccccc1Cl	CHX counter 17
O=C(NN1C(=O)NC2(CCCCC2)C1=O)c1ccc(Cl)s1	none (no result: CHX counter, NS1 function inh, FBPA Giardia inh, Shiga toxin inh)
COc1ccccc1C(=O)NCC(=O)N/N=C/c1cccc(Cl)c1	Pf growth 96h 2.1µM (no result: NS1 function inh)
COc1ccc(NC(=O)c2cc3ccc4c5ccccc5[nH]c4c3cc2O)cc1	Pf growth 96h 5.86µM, Pf growth 48h inconclusive
c1cc(CNc2ccc(N3CCOCC3)cc2)ccn1	Pf growth 96h inconclusive, CHX counter 33, FBPA Giardia inh inconclusive, Shiga toxin inh 49 (no result: Pf growth 48h)
CN(CC1CCCO1)S(=O)(=O)c1ccc(C(=O)Nc2nccs2)cc1 (centres undefined)	Pf growth 96h inconclusive, CHX counter 24, Pf growth 48h inconclusive, Shiga toxin inh 22
Cc1ccc(C(=O)N(CC(=O)NC2CCCC2)c2cccc(F)c2)s1	none
CCCC(=O)NNC(=O)c1ccoc1C	none
Cc1cc(/C=C2\NC(=S)N(C)C2=O)ccc1N1CCCC1	CHX counter 32.8, Shiga toxin inh 94.6
O=C(N/N=C\C=C\c1ccc2c(c1)OCO2)c1cccnc1	Pf growth 96h inconclusive, CHX counter 17.6, Shiga toxin inh 78.0
CCc1ccc(OCc2nnc(-c3ccccc3Br)o2)cc1	none (no result: CHX counter, NS1 function inh, FBPA Giardia inh, Shiga toxin inh)
Cc1ccc(CNc2ccc(N3CCOCC3)cc2)cc1	CHX counter 21, Shiga toxin inh 52
COc1cccc(CNc2ccc3c(c2)nc(C)n3C)c1OC	Pf growth 96h inconclusive, CHX counter 33.4, Shiga toxin inh 61.0
O=C1CC[C@@H](OCc2ccccc2)CCN1CC[C@H](Sc1ccccc1)c1ccccc1	CHX counter 11, Pf growth 48h inconclusive
Cc1ccc(C2CC(c3ccco3)=NN2S(C)(=O)=O)cc1 (centres undefined)	CHX counter 28, Shiga toxin inh 40
O=[N+]([O-])c1cc(S(=O)(=O)NC2=NCCCCC2)ccc1NCC1CCCCC1	Pf growth 96h inconclusive (no result: NS1 function inh)
NC(=O)N[C@H]1NC(=O)NC1=O	none (no result: CHX counter, NS1 function inh, Shiga toxin inh)
CN1CCc2c(sc3nc(NCCO)n(-c4cccc(Cl)c4)c(=O)c23)C1	Pf growth 96h 4.7µM (no result: Pf growth 48h)
COc1cc(NC(=O)CCc2nnc3ccc(N4CCCC4)nn23)cc(OC)c1OC	Pf growth 96h inconclusive, Pf growth 48h inconclusive
CC(C)Cn1cnc2c1c(=O)n(CC(=O)NC(=O)NC(C)(C)C)c(=O)n2Cc1ccccc1	Pf growth 96h inconclusive, Pf growth 48h 2.9µM
COc1cc(SC)ccc1C(=O)Nc1ccc2c(c1)OCCO2	CHX counter 34
CCn1nc(C)c(CNC(=O)C2CCC(=O)N(CCc3ccc(Cl)cc3)C2)c1C (centres undefined)	Pf growth 96h 9.3µM (no result: FBPA Giardia inh)
CCOC(=O)C(CC)Sc1nnc(COc2ccc(C)cc2)n1-c1ccccc1 (centres undefined)	Pf growth 96h inconclusive, Pf growth 48h 13.1µM
Cn1cccc1-c1cc(C(=O)N/N=C/c2cccc(O)c2)[nH]n1	Pf growth 96h inconclusive, CHX counter 30, Shiga toxin inh 56 (no result: NS1 function inh)
c1ccc(CSc2nnc(SCc3ccccn3)s2)nc1	CHX counter 30, Shiga toxin inh 59
COC(=O)C1=C(C)N(Cc2ccccc2)C(=NCc2ccccc2)N[C@H]1c1cccc(F)c1	Pf growth 96h 9.28µM, Pf growth 48h inconclusive
Cc1ccc(OC(=O)C2c3ccccc3Oc3ccccc32)cc1C	Pf growth 96h 5.22µM
COC(=O)[C@@H]1C[C@@]2(O)[C@@H](O)[C@@H](O)[C@@H](O)C[C@H]2N1C/C=C/c1ccccc1	none
N#Cc1cccc(NC(=O)Cn2cnc(S(=O)(=O)N3CCCC3)c2)c1	Pf growth 96h inconclusive
O=C(NCCOc1ccccc1Cl)c1cc(F)c(F)cc1Cl	CHX counter 53, Shiga toxin inh 74
COc1ccccc1N(CC(=O)Nc1ccc2c(c1)OCCO2)S(=O)(=O)c1ccc(C)cc1	CHX counter 32, Pf growth 48h inconclusive, Shiga toxin inh 47
CN1C2CCC1CC(NC(=O)c1cc(S(=O)(=O)N(C)C)c(Cl)cc1Cl)C2 (centres undefined)	none (no result: CHX counter, NS1 function inh, FBPA Giardia inh, Shiga toxin inh)
N#CC(C#N)=C1C(=O)N(CCN2CCOCC2)c2ccccc21	FBPA Giardia inh inconclusive
COc1ccc2cc(CN(Cc3cccnc3)S(=O)(=O)c3ccccc3)c(=O)[nH]c2c1	Pf growth 48h 10µM (no result: Pf growth 96h)
